The target in assay [1] is T1, Ephrin type-B receptor 1 (Homo sapiens) (UniProt P54762).
T1 sequence (whole entry): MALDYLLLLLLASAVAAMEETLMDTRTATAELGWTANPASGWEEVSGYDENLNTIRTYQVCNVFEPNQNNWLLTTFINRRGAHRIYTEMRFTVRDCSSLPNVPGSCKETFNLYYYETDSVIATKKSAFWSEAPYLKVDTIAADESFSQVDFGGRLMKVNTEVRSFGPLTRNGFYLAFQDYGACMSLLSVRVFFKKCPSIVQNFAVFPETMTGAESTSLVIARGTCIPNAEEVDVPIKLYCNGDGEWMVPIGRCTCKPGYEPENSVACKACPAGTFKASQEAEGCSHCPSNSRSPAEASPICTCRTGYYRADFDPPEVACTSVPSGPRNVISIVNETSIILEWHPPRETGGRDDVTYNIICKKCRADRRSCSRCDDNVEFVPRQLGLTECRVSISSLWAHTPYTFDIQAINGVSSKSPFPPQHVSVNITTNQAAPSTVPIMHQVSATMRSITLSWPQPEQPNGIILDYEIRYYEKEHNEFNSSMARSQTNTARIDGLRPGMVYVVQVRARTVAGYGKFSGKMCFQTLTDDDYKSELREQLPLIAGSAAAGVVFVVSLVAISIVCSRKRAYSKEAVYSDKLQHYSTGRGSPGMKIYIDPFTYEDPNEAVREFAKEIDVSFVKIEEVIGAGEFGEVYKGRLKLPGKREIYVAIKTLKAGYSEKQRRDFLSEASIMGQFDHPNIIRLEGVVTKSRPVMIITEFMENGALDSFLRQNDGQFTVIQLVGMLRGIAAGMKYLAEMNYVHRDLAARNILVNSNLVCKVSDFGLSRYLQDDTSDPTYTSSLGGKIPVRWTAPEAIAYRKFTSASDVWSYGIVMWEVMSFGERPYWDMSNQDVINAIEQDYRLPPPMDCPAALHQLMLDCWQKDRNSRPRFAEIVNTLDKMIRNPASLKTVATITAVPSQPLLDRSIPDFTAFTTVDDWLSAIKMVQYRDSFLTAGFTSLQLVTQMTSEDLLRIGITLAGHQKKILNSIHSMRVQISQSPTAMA
The note with it: at 1 µM.

The target in assay [2] is T1, Ephrin type-B receptor 1 (Homo sapiens). The note with it: at 10 µM.
Assay [3] addresses T2, Ephrin type-B receptor 2 (Homo sapiens) (UniProt P29323).
T2 sequence (whole entry): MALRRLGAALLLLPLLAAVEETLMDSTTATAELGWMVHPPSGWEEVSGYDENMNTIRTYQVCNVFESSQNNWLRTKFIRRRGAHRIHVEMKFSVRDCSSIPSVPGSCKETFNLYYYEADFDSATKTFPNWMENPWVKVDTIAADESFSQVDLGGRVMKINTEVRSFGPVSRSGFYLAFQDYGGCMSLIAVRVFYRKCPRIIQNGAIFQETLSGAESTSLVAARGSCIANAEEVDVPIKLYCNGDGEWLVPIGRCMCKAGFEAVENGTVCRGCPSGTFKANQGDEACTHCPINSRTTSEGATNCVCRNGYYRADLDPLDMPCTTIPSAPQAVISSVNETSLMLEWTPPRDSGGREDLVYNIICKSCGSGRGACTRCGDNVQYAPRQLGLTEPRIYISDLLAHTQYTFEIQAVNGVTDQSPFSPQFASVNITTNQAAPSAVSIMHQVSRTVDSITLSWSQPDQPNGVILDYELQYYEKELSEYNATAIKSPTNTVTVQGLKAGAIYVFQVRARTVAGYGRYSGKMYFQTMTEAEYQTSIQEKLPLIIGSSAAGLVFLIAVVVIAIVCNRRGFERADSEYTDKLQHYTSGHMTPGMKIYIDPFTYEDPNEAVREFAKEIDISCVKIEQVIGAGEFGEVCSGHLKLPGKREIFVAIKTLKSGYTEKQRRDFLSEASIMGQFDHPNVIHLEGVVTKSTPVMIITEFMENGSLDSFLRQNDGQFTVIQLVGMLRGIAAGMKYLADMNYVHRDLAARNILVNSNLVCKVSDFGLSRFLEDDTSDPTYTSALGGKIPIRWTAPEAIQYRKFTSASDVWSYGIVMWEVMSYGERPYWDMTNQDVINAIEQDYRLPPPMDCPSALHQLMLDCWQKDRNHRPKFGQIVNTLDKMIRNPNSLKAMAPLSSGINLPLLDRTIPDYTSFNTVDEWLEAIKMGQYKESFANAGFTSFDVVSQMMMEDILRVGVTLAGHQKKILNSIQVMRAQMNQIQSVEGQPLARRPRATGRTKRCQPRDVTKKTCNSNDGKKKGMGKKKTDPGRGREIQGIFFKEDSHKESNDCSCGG
The note with it: at 1 µM.

The target in assay [4] is T3, Ephrin type-B receptor 3 (Homo sapiens) (UniProt P54753).
T3 sequence (whole entry): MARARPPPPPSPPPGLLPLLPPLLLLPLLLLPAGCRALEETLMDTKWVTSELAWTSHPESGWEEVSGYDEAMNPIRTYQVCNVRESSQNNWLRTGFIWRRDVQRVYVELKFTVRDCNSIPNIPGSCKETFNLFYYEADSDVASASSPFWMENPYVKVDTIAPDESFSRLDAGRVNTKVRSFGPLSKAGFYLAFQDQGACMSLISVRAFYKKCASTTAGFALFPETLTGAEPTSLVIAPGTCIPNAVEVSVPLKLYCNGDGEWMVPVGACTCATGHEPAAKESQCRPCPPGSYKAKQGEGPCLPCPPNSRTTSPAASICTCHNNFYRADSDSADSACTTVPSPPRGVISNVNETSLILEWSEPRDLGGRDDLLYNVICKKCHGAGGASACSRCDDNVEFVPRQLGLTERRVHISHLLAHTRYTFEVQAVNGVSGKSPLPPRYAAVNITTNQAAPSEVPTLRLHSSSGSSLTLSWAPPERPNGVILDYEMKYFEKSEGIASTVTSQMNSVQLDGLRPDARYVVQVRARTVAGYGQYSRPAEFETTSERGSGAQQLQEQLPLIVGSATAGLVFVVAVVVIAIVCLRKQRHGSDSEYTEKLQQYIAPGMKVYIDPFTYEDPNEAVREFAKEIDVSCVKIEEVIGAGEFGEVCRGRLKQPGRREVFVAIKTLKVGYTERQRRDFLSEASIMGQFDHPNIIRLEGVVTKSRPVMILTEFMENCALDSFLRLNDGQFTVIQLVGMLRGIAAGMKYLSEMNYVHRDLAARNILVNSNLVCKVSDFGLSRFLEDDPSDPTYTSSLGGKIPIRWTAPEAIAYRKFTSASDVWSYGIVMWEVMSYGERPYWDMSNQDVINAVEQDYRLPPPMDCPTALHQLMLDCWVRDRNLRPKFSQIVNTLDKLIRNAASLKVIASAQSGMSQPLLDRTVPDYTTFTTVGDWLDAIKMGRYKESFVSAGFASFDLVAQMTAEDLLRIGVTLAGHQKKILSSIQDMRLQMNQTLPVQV
Particulars: at 1 µM; call rule not given here.

Assay [5] addresses T3, Ephrin type-B receptor 3 (Homo sapiens). The note with it: at 10 µM.
Assay [6] deals with T4, Ephrin type-B receptor 4 (Homo sapiens) (UniProt P54760).
T4 sequence (whole entry): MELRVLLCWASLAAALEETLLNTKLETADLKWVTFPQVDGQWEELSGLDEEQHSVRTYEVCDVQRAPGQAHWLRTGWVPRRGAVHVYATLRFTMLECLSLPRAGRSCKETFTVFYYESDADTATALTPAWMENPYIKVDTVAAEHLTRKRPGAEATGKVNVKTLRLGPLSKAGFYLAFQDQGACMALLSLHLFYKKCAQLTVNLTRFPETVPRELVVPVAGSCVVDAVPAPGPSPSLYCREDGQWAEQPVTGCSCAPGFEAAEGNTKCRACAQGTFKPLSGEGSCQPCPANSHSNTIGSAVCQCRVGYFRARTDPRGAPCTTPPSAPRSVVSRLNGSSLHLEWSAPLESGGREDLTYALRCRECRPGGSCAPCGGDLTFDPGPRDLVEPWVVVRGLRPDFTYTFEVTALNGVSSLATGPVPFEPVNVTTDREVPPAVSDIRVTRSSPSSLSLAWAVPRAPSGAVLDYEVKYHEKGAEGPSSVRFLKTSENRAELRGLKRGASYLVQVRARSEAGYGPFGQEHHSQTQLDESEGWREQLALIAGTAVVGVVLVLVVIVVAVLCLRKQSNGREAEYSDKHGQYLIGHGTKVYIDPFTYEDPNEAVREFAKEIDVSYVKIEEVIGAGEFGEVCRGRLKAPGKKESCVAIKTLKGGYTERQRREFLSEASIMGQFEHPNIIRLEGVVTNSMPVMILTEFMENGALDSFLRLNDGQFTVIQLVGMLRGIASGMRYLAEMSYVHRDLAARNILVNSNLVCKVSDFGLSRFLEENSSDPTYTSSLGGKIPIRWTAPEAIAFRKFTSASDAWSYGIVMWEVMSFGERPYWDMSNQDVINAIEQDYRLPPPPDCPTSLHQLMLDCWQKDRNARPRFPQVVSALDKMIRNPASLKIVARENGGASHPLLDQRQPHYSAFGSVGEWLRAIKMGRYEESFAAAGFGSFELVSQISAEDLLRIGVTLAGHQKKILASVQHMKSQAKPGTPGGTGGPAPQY
Particulars: at 1 µM.

For assay [7], the target named is T4, Ephrin type-B receptor 4 (Homo sapiens). The note with it: at 10 µM.
In assay [8] the target is Receptor tyrosine-protein kinase erbB-4 (Homo sapiens) (UniProt Q15303). Particulars: at 1 µM.
The target is the same in assay [9]. The note with it: at 10 µM.
Assay [10] concerns the target Focal adhesion kinase 1 (Homo sapiens) (UniProt Q05397). Particulars: at 1 µM.

Broadly, the residual activity is the signal under treatment as a percentage of the control signal.

Chain of Receptor tyrosine-protein kinase erbB-4 (Homo sapiens) (Q15303 whole entry): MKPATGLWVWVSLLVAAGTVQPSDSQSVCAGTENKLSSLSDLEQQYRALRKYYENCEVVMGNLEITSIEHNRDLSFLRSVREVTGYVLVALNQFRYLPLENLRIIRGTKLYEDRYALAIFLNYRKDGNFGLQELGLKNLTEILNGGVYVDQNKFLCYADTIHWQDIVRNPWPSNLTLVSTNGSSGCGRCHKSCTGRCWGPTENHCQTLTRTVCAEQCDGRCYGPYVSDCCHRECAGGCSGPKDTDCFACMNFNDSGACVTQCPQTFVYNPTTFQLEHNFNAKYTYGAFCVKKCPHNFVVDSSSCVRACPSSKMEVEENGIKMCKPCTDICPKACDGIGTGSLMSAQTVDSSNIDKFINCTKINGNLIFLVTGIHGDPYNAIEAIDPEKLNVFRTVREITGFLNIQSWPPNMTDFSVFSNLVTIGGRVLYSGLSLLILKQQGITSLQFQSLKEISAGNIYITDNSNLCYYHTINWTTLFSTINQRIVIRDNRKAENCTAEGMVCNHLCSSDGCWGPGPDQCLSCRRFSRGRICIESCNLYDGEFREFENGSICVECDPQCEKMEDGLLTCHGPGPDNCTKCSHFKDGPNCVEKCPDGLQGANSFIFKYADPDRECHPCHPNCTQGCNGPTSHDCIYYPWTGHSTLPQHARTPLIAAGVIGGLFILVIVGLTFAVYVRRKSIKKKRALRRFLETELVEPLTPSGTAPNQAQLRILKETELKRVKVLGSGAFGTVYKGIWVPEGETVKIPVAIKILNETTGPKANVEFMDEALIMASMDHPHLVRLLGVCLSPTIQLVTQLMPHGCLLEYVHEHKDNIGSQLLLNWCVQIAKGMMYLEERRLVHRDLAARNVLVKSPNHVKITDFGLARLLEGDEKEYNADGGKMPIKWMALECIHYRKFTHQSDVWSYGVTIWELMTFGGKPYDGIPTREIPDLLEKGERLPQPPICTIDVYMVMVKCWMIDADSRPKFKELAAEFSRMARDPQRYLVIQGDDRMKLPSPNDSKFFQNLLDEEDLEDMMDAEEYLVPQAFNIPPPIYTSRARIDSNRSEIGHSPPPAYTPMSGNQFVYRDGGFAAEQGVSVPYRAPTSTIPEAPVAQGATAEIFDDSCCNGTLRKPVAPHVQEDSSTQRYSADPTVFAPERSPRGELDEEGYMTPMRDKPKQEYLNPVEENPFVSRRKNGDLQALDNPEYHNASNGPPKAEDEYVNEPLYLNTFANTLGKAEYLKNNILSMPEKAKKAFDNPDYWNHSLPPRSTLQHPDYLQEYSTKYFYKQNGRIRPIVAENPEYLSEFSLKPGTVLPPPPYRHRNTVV
Chain of Focal adhesion kinase 1 (Homo sapiens) (Q05397 2-1052 limits assumed): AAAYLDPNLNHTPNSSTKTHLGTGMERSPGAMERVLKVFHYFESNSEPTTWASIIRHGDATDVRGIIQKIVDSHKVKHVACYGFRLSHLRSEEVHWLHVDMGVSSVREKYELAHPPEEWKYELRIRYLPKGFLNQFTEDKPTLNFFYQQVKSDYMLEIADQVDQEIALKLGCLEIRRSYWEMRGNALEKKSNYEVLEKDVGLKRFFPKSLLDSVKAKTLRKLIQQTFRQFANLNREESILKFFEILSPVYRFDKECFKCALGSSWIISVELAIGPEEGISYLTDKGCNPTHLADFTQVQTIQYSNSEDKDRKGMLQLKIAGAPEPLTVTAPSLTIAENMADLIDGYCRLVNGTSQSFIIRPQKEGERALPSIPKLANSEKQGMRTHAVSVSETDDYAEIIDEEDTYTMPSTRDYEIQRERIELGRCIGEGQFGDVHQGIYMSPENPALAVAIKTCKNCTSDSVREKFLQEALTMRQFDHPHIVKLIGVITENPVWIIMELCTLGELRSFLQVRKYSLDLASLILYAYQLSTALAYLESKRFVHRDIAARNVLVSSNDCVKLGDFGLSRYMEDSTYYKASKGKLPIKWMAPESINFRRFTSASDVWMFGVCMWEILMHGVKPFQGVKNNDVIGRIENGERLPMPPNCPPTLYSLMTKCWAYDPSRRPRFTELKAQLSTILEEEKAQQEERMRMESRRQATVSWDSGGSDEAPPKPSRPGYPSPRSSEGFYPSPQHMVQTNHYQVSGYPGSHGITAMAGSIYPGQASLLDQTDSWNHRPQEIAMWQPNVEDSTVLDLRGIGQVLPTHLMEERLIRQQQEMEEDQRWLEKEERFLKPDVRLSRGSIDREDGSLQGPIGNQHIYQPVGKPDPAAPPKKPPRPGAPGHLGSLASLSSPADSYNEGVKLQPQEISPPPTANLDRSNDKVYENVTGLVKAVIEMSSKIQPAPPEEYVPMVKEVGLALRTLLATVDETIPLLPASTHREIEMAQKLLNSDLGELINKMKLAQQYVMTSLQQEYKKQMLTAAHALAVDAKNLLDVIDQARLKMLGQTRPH

Turning to `COc1cc2ncnc(N3CCN(C(=O)Nc4ccc(Oc5ccccc5)cc4)CC3)c2cc1OC`, the residual activity in assay [1] is 96%; in [2] it was 102%; in assay [3], 114%; in assay [4], 110% (inactive); in assay [5] it was 146%; in assay [6], 98%. Also, the residual activity in [7] came out at 112%; in assay [8] it was 100%; in assay [9] it was 145%; in [10], 108%.
